Test results as given in PubChem BioAssay AID1159580 (chemical genetic matrix, 2015).
Screen size: about 5,500 compounds; about 2,000 (36%) were called active. About 18% were inconclusive and are not listed. No stated cut-off is given here; in the data, active means normalized growth mostly below about 0.91 (no sharp cut-off); inconclusive means no clear call, values can overlap the other calls; inactive means mostly above about 0.92. Some of the results follow.

Experiment: chemical genetic growth profiling, strain panel (AID 1159580);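 further: tested at 20 µM; growth read once vehicle control cultures reached saturation at 30 °C; 1 = growth at the plate median or of vehicle wells; lower values mean less growth of the strain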
Settings: S. cerevisiae deletion strains, growth OD

Measured: normalized growth

Cn1nccc1-c1cc(Cl)cc(Cl)c1O
active: locus YER133W, strain GLC7, active compounds read low 0.687 | locus YHR030C, strain SLT2, active compounds read low 0.617 | locus YLR113W, strain HOG1, active compounds read low 0.571 | locus YPL256C, strain CLN2, active compounds read low 0.718
inactive: locus YAR019C, strain CDC15, active compounds read low 0.955 | locus YBL105C, strain PKC1, active compounds read low 0.959 | locus YBR135W, strain CKS1, active compounds read low 0.963 | locus YBR136W, strain MEC1, active compounds read low 0.959 | locus YBR160W, strain CDC28, active compounds read low 0.969 | locus YDL017W, strain CDC7, active compounds read low 0.962 | locus YDL028C, strain MPS1, active compounds read low 0.964 | locus YDL101C, strain DUN1, active compounds read low 0.964 | locus YDL108W, strain KIN28, active compounds read low 0.967 | locus YDL132W, strain cdc53, active compounds read low 0.966 | locus YDL214C, strain PRR2, active compounds read low 0.799 | locus YDR052C, strain DBF4, active compounds read low 0.971 | locus YDR054C, strain cdc34, active compounds read low 0.969 | locus YDR226W, strain ADK1, active compounds read low 0.981 | locus YDR477W, strain SNF1, active compounds read low 0.731 | locus YER123W, strain YCK3, active compounds read low 0.739 | locus YFL009W, strain cdc4, active compounds read low 0.982 | locus YFL029C, strain CAK1, active compounds read low 0.952 | locus YFR003C, strain YPI1, active compounds read low 0.961 | locus YFR019W, strain FAB1, active compounds read low 0.869 | locus YFR028C, strain CDC14, active compounds read low 0.975 | locus YGR040W, strain KSS1, active compounds read low 0.745 | locus YGR052W, strain FMP48, active compounds read low 0.742 | locus YGR092W, strain DBF2, active compounds read low 0.722 | locus YHR079C, strain IRE1, active compounds read low 0.698 | locus YHR082C, strain KSP1, active compounds read low 0.748 | locus YHR205W, strain SCH9, active compounds read low 0.787 | locus YIL147C, strain SLN1, active compounds read low 0.96 | locus YJL095W, strain BCK1, active compounds read low 0.676 | locus YJL128C, strain PBS2, active compounds read low 0.917 | locus YJL157C, strain FAR1, active compounds read low 0.749 | locus YJR016C, strain ILV3, active compounds read low 0.962 | locus YJR066W, strain TOR1 (second series), active compounds read low 0.673 | locus YJR066W, strain TOR1, active compounds read low 0.686 | locus YKL048C, strain ELM1, active compounds read low 0.908 | locus YKL067W, strain YNK1, active compounds read low 0.817 | locus YKL101W, strain HSL1, active compounds read low 0.835 | locus YKL193C, strain SDS22, active compounds read low 0.934 | locus YKL203C, strain TOR2, active compounds read low 0.798 | locus YLR133W, strain CKI1, active compounds read low 0.825 | locus YLR403W, strain SFP1, active compounds read low 0.678 | locus YML070W, strain DAK1, active compounds read low 0.719 | locus YMR001C, strain CDC5, active compounds read low 0.947 | locus YMR205C, strain PFK2 (second series), active compounds read low 0.795 | locus YMR277W, strain FCP1, active compounds read low 0.934 | locus YNL006W, strain LST8, active compounds read low 0.968 | locus YNL020C, strain ARK1, active compounds read low 0.819 | locus YNL161W, strain CBK1, active compounds read low 0.956 | locus YNL183C, strain NPR1, active compounds read low 0.757 | locus YNL207W, strain RIO2, active compounds read low 0.948 | locus YNL222W, strain SSU72, active compounds read low 0.964 | locus YNL307C, strain MCK1 (second series), active compounds read low 0.798 | locus YOL078W, strain AVO1, active compounds read low 0.95 | locus YOL136C, strain PFK27, active compounds read low 0.773 | locus YOR061W, strain CKA2, active compounds read low 0.744 | locus YOR119C, strain RIO1, active compounds read low 0.798 | locus YOR231W, strain MKK1, active compounds read low 0.795 | locus YOR329C, strain SCD5, active compounds read low 0.963 | locus YPL031C, strain PHO85, active compounds read low 0.704 | locus YPL153C, strain RAD53, active compounds read low 0.718 | locus YPL204W, strain HRR25, active compounds read low 0.685 | locus YPL209C, strain IPL1, active compounds read low 0.965 | locus YPR025C, strain CCL1, active compounds read low 0.961 | locus YPR106W, strain ISR1, active compounds read low 0.948 | locus YPR111W, strain DBF20, active compounds read low 0.952 | strain NNK1, active compounds read low 0.96 | strain TSCII, active compounds read low 0.947
